Assay results published in PubChem BioAssay.
Several values for one entry are separate records, joined by “and”; a condition that tells them apart may be missing. Equal entries are not always repeated. Records with an inconclusive call do not appear. Activity calls are given as the source filed them.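 The calls were made as follows, unless noted: active = normalized viability below 100% at a tested concentration; inactive = the rest.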

What was measured:
[1] = viability loss in pontine glioma line – cell-based, SU-DIPG-XVII, MIPE5.0, CellTiter-Glo, qHTS, dose response (AID 1347060; cut-off not given, nearly all actives have AC50 up to about 26 µM;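 as to AC50: cells exposed to compound for 48 hours before viability readout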); settings: CellTiter-Glo ATP luminescence
[2] = viability loss in pontine glioma line – cell-based, JHH-DIPG-1, MIPE4.0, CellTiter-Glo, qHTS, dose response (AID 1347062; cut-off not given, nearly all actives have AC50 up to about 27 µM); settings: JHH-DIPG-1 viability, CellTiter-Glo ATP luminescence
[3] = viability loss in pontine glioma line – cell-based, SU-DIPG-XXV, MIPE5.0, CellTiter-Glo, qHTS, dose response (AID 1347065; cut-off not given, nearly all actives have AC50 up to about 26 µM;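 also: cells exposed to compound for 48 hours before ATP readout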); settings: CellTiter-Glo ATP luminescence
[4] = growth inhibition of DIPG cells – cell-based, MIPE4.0 library, CellTiter-Glo luminescence, qHTS (AID 1347066; cut-off not given, nearly all actives have AC50 up to about 30 µM;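 also: cells exposed to compound for 48 hours before readout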); settings: SU-DIPG-VI viability, CellTiter-Glo ATP luminescence
[5] = viability loss with induced miR-34 in A549 – imaging, A549 dox-inducible miR-34, nuclei and caspase counts, primary screen (AID 1347080;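 active = compounds whose cell count with miR-34 switched on is under 0.7 times the count with it off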); settings: A549 miR-34 inducible, Hoechst nuclei count, 48 h
[6] = compounds altering HSF1 focus formation in cells – imaging, Selleck Cancer Library (AID 1347162; in the data active = plate-normalised HSF1 focus index below about 0.46); settings: human cells, HSF1 nuclear foci imaging, at 10 µM; SSMD: measured here: HSF1 foci SSMD mean; cell count: measured here: cell number; plate-normalised HSF1 focus index: stronger effect = lower value
[7] = MELAS cybrid and Rieske KO viability enhancers – cell-based, MELAS cybrids, Rieske KO mouse fibroblasts, CellTiter-Glo, primary screen (AID 1508586;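 active = mean z-score across replicates of 1.96 or higher in either the MELAS or the Rieske mutant cell line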;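 also: z relative to plate mean and SD of compound and empty wells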); settings: low glucose
[8] = drug combination growth inhibition, ovarian cancer – cell-based, oncology-focused library, rucaparib conditional, profiling panel (AID 1508598); settings: patient-derived ovarian cancer cells, CellTiter-Glo viability, 144 h, stronger effect = lower value
[9] = viability loss in pontine glioma line – cell-based, SU-DIPG-XIII, MIPE5.0, CellTiter-Glo, qHTS, dose response (AID 1347064; cut-off not given, nearly all actives have AC50 up to about 23 µM); settings: CellTiter-Glo ATP luminescence
[10] = growth inhibition of DIPG cells – cell-based, MIPE5.0 library, qHTS (AID 1347068; cut-off not given, nearly all actives have IC50 up to about 30 µM); settings: SU-DIPG-XXV viability
[11] = growth inhibition, single agent or in combination, cell-based, chromothripsis tumors, cisplatin or BGB combos (AID 1671449; in the data active = inhibition above about 80%;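 also: cells exposed for 96 hours; 0% = vehicle DMSO and 100% = killing by high DMSO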); settings: LFS_MB_P medulloblastoma cells
[12] = growth inhibition, single agent and combos, cell-based, chromothripsis tumors, cisplatin or BGB combos (AID 1671450; in the data active = inhibition above about 80%;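 also: cells exposed to compound for four days; 0% = vehicle DMSO and 100% = cell killing by high DMSO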); settings: HDN33 neuroblastoma cells, stronger effect = higher value
[13] = growth inhibition, single agents and combos, ICB984, cell-based, cisplatin or BGB combos, synergistic combos for chromothripsis tumors (AID 1671451; call rule not given here;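 also: cells exposed for 96 hours before readout; 0% = vehicle DMSO and 100% = killing by high DMSO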); settings: ICB984 medulloblastoma cells, drug combinations, stronger effect = higher value
[14] = growth inhibition, single agents and combos, HTB85, cell-based, BGB or cisplatin IC20 combos, synergistic combos for chromothripsis tumors (AID 1671453; in the data active = inhibition above about 80%;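 also: cells exposed for 96 hours before readout; 0% = vehicle DMSO and 100% = high DMSO killing control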); settings: HTB85 osteosarcoma cells, drug combinations, stronger effect = higher value
[15] = growth inhibition, MDA-MB-436, cell-based, BGB or cisplatin combos, synergistic combos for chromothripsis tumors (AID 1671458; call rule not given here;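 also: cells exposed for 96 hours; 0% = vehicle DMSO and 100% = killing by high DMSO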); settings: MDA-MB-436 breast carcinoma growth inhibition, drug combinations, stronger effect = higher value
[16] = BT084 cell growth, single and combined drugs, ICGC_MB145, cisplatin and BGB IC40 combos (AID 1671461; in the data active = inhibition above about 80%;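 also: cells exposed to drugs for 96 hours; 0% = vehicle DMSO and 100% = high DMSO full killing control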); settings: BT084 medulloblastoma cells, drug combinations, stronger effect = higher value
[17] = RCMB18 cell growth, single agent and combined, cisplatin and BGB IC40 combos (AID 1671462; in the data active = inhibition above about 80%;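 also: cells exposed to compound for four days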); settings: RCMB18 medulloblastoma cells, stronger effect = higher value
[18] = CRL1545 cell growth, single agent and combined, cisplatin and BGB IC20 combos (AID 1671464; in the data active = inhibition above about 80%;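 also: cells exposed to compound for 96 hours before readout; 0% = vehicle DMSO and 100% = high DMSO killing control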); settings: CRL1545 osteosarcoma cells, stronger effect = higher value
[19] = stronger effect = lower value, cell number ratio, induced over uninduced
[20] = measured here: relative caspase fold change +Dox/-Dox
[21] = measured here: total cells with miR-34 induction, stronger effect = lower value
[22] = measured here: total cells without miR-34 induction
[23] = MELAS cybrid survival, CellTiter-Glo 48 h, stronger effect = higher value
[24] = Rieske KO mouse fibroblast survival, CellTiter-Glo 72 h
[25] = measured here: with BGB IC20 combination, at 0.5 µM
[26] = measured here: with cisplatin IC20 combination, at 0.5 µM

CCN(CCO)CCCOc1ccc2c(Nc3cc(CC(=O)Nc4cccc(F)c4)[nH]n3)ncnc2c1
AC50 [1]: 235 nM (active)
outcome [2]: inactive
AC50 [3]: 148 nM (active)
outcome [4]: inactive
fold change [5, 19]: 0.945 (inactive)
fold change [5, 20]: 0.861
cell count [5, 21]: 2110
cell count [5, 22]: 2230
SSMD [6]: 1.14
cell count [6]: 7480
plate-normalised HSF1 focus index [6]: 1.04 (inactive)
z-score [7, 23]: -0.237 (inactive)
z-score [7, 24]: 0.586
viability ([8]; at 0.000305 µM, OCI-C5x cells, with rucaparib 10 µM, 100% = cells with rucaparib alone): 106% (inactive)
viability ([8]; at 0.000305 µM, OCI-C5x cells, without rucaparib): 113% (inactive)
viability ([8]; at 0.000305 µM, OCI-P5x cells, with rucaparib 20 µM, 100% = cells with rucaparib alone): 110% (inactive)
viability ([8]; at 0.000305 µM, OCI-P5x cells, without rucaparib): 110% (inactive)
viability ([8]; at 0.00122 µM, OCI-C5x cells, with rucaparib 10 µM, 100% = cells with rucaparib alone): 103% (inactive)
viability ([8]; at 0.00122 µM, OCI-C5x cells, without rucaparib): 118% (inactive)
viability ([8]; at 0.00122 µM, OCI-P5x cells, with rucaparib 20 µM, 100% = cells with rucaparib alone): 115% (inactive)
viability ([8]; at 0.00122 µM, OCI-P5x cells, without rucaparib): 108% (inactive)
viability ([8]; at 0.00488 µM, OCI-C5x cells, with rucaparib 10 µM, 100% = cells with rucaparib alone): 114% (inactive)
viability ([8]; at 0.00488 µM, OCI-C5x cells, without rucaparib): 112% (inactive)
viability ([8]; at 0.00488 µM, OCI-P5x cells, with rucaparib 20 µM, 100% = cells with rucaparib alone): 115% (inactive)
viability ([8]; at 0.00488 µM, OCI-P5x cells, without rucaparib): 111% (inactive)
viability ([8]; at 0.0195 µM, OCI-C5x cells, with rucaparib 10 µM, 100% = cells with rucaparib alone): 109% (inactive)
viability ([8]; at 0.0195 µM, OCI-C5x cells, without rucaparib): 91.6% (active)
viability ([8]; at 0.0195 µM, OCI-P5x cells, with rucaparib 20 µM, 100% = cells with rucaparib alone): 104% (inactive)
viability ([8]; at 0.0195 µM, OCI-P5x cells, without rucaparib): 106% (inactive)
viability ([8]; at 0.0781 µM, OCI-C5x cells, with rucaparib 10 µM, 100% = cells with rucaparib alone): 81% (active)
viability ([8]; at 0.0781 µM, OCI-C5x cells, without rucaparib): 77.3% (active)
viability ([8]; at 0.0781 µM, OCI-P5x cells, with rucaparib 20 µM, 100% = cells with rucaparib alone): 104% (inactive)
viability ([8]; at 0.0781 µM, OCI-P5x cells, without rucaparib): 80.5% (active)
viability ([8]; at 0.313 µM, OCI-C5x cells, with rucaparib 10 µM, 100% = cells with rucaparib alone): 65.1% (active)
viability ([8]; at 0.313 µM, OCI-C5x cells, without rucaparib): 80.3% (active)
viability ([8]; at 0.313 µM, OCI-P5x cells, with rucaparib 20 µM, 100% = cells with rucaparib alone): 82.3% (active)
viability ([8]; at 0.313 µM, OCI-P5x cells, without rucaparib): 65.3% (active)
viability ([8]; at 1.25 µM, OCI-C5x cells, with rucaparib 10 µM, 100% = cells with rucaparib alone): 83.4% (active)
viability ([8]; at 1.25 µM, OCI-C5x cells, without rucaparib): 83% (active)
viability ([8]; at 1.25 µM, OCI-P5x cells, with rucaparib 20 µM, 100% = cells with rucaparib alone): 86.7% (active)
viability ([8]; at 1.25 µM, OCI-P5x cells, without rucaparib): 62% (active)
viability ([8]; at 5 µM, OCI-C5x cells, with rucaparib 10 µM, 100% = cells with rucaparib alone): 107% (inactive)
viability ([8]; at 5 µM, OCI-C5x cells, without rucaparib): 95.3% (active)
viability ([8]; at 5 µM, OCI-P5x cells, with rucaparib 20 µM, 100% = cells with rucaparib alone): 83.1% (active)
viability ([8]; at 5 µM, OCI-P5x cells, without rucaparib): 58.7% (active)

Cc1cc(-c2ncc(CC(=O)Nc3ccc(-c4cnccn4)cn3)cc2C)ccn1
outcome [1]: inactive
outcome [2]: inactive
outcome [9]: inactive
outcome [4]: inactive
outcome [10]: inactive
fold change [5, 19]: 0.911 (inactive)
fold change [5, 20]: 0.406
cell count [5, 21]: 6130
cell count [5, 22]: 6730
z-score [7, 23]: -0.348 (inactive)
z-score [7, 24]: 0.85

CC1(C)CCC2=C(O1)c1ccccc1C(=O)C2=O
inhibition ([11]; at 0.5 µM, stronger effect = higher value): -7.4% (inactive) and 16.4% (inactive)
inhibition ([11]; measured here: combination with BGB IC20, at 0.005 µM): -31.4% and 0.116%
inhibition ([11]; measured here: combination with BGB IC40, at 0.005 µM): -87% and -10.2%
inhibition ([11]; measured here: combination with BGB IC40, at 0.05 µM): -28.3% and -0.424%
inhibition ([11]; measured here: combination with cisplatin, at 0.5 µM, stronger effect = higher value): 51.9% and 10.9%
inhibition ([11]; measured here: combination with cisplatin, at 5 µM, stronger effect = higher value): 111% and 116%
inhibition ([12]; BGB combo, at 5 µM): 99.6% and 99%
inhibition ([12]; at 0.5 µM): -4.92% (inactive) and -3.55% (inactive)
inhibition ([12]; cisplatin combo, at 5 µM): 99% and 99.1%
inhibition [12, 25]: -10.6% and -8.55%
inhibition [12, 26]: 4.95% and -8.23%
inhibition ([12]; single agent, at 5 µM): 99.5% and 99.2%
inhibition ([13]; BGB IC20 combo, at 0.005 µM): -11% and 11%
inhibition ([13]; BGB IC40 combo, at 0.005 µM): -16.5% and -32.8%
inhibition ([13]; BGB IC40 combo, at 0.05 µM): 91.3% and 98.3%
inhibition ([13]; at 0.5 µM): -22.3% (inactive) and -31.1% (inactive)
inhibition ([13]; cisplatin combo, at 0.05 µM): 91.3% and 98.3%
inhibition ([13]; cisplatin combo, at 0.5 µM): -20.6% and -42.9%
inhibition ([13]; cisplatin combo, at 5 µM): -38.6% and -41.8%
inhibition ([13]; measured here: 5 uM single agent, at 5 µM): 2.52% and -3.56%
inhibition ([14]; at 0.5 µM): -5.23% (inactive) and 6.87% (inactive)
inhibition ([14]; measured here: with BGB IC20, at 0.5 µM): 23.7% and 5.32%
inhibition ([14]; measured here: with BGB IC20, at 5 µM): 76.7% and 64.8%
inhibition ([14]; measured here: with cisplatin IC20, at 0.5 µM): -20.9% and 1.14%
inhibition ([14]; measured here: with cisplatin IC20, at 5 µM): 61.5% and 60.9%
inhibition ([14]; single agent, at 5 µM): 70.5% and 62.3%
inhibition ([15]; at 0.5 µM): -2.8% (inactive) and -3.21% (inactive)
inhibition ([15]; measured here: BGB combination, at 0.5 µM): 3.02% and -1.78%
inhibition ([15]; measured here: BGB combination, at 5 µM): 81.9% and 78.2%
inhibition ([15]; measured here: cisplatin combination, at 0.5 µM): -22.4% and -3.57%
inhibition ([15]; measured here: cisplatin combination, at 5 µM): 86.7% and 87.2%
inhibition ([16]; at 0.5 µM): -12.5% (inactive) and -0.136% (inactive)
inhibition ([16]; cisplatin combination, at 0.5 µM): -14.9% and 2.47%
inhibition ([16]; cisplatin combination, at 5 µM): 78.1% and 100%
inhibition ([16]; measured here: BGB IC40 combination 0.05 uM, at 0.05 µM): -20.9% and -18.5%
inhibition ([16]; single agent, at 5 µM): 99.5% and 99.6%
inhibition ([17]; at 0.5 µM): -1.45% (inactive) and 6.25% (inactive)
inhibition ([17]; cisplatin combo, at 5 µM): 101%
inhibition ([17]; measured here: BGB IC40 combination, at 0.05 µM): -6.29% and -29%
inhibition ([17]; measured here: combination with cisplatin, at 0.5 µM): -0.361% and 36.6%
inhibition ([17]; single agent, at 5 µM): 98.1% and 99.3%
inhibition ([18]; at 0.5 µM): 36.2% (inactive) and 22.6% (inactive)
inhibition [18, 25]: 33.7% and 14.6%
inhibition [18, 26]: 36.4% and 26.5%
inhibition ([18]; single agent, at 0.05 µM): -59.2% and -23.1%
inhibition ([18]; single agent, at 5 µM): 98.9% and 98.3%
